# Active and inactive are the calls of the source. How the source made its calls: active means hit-call score of the fitted dose curve at least 0.9, where 1 is the maximum; inactive means score below 0.9.
# Assays:
# [1] = BSK_hDFCGF_Proliferation: Cell Proliferation Assessment in the BioMAP Diversity Plus: hDFCGF Assay (AID 2283059); details: primary human foreskin fibroblasts;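 further: curves fitted for both rise and fall of signal versus DMSO baseline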
# In short: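 Steps: dose primary human dermal fibroblasts (foreskin); […] fix in 10% TCA; stain with 0.1% SRB; read 560 nm; fit gain or loss of signal against DMSO.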
# [2] = read-out: Macrophage colony-stimulating factor (MCSF), CSF1 (gene 1435); test: BSK_hDFCGF_MCSF: BioMAP Diversity Plus: hDFCGF Assay for Macrophage colony-stimulating factor (MCSF) Biomarker Activity (AID 2283060); details: primary human foreskin fibroblasts; actives raise or lower the signal
# In short: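 fibroblasts (human foreskin, primary), 24 h post-dose; M-CSF by ELISA; bidirectional fit, DMSO = baseline.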
# [3] = BSK_hDFCGF_SRB: Viability Assessment in the BioMAP Diversity Plus: hDFCGF Assay (AID 2283061); details: primary human foreskin fibroblasts;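 further: cells exposed to compound for 24 h before the read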
# In short: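 SRB-based viability read on primary human skin fibroblasts at 24 h: TCA fixation, 0.1% dye, 560 nm. Gain or loss of signal is fitted against the DMSO negative control.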
# [4] = read-out: TIMP metallopeptidase inhibitor 1 (TIMP1), TIMP1 (gene 7076); test: BSK_hDFCGF_TIMP1: BioMAP Diversity Plus: hDFCGF Assay for TIMP metallopeptidase inhibitor 1 (TIMP1) Biomarker Activity (AID 2283062); details: primary human foreskin fibroblasts; actives raise or lower the signal
# In short: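 Bidirectional curve fitting against DMSO baseline yielded this endpoint, based on ELISA detection of TIMP-1 in primary human foreskin fibroblasts exposed to compound for 24 h.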
# [5] = read-out: Monokine induced gamma interferon (MIG), CXCL9 (gene 4283); test: BSK_hDFCGF_MIG: BioMAP Diversity Plus: hDFCGF Assay for Monokine induced gamma interferon (MIG) Biomarker Activity (AID 2283063); details: primary human foreskin fibroblasts; actives raise or lower the signal
# In short: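 Endpoint derived by bidirectional fitting relative to DMSO; MIG quantified via ELISA in primary human foreskin fibroblasts harvested 24 h after dosing.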
# [6] = read-out: Matrix Metallopeptidase 1 (MMP1), MMP1 (gene 4312); test: BSK_hDFCGF_MMP1: BioMAP Diversity Plus: hDFCGF Assay for Matrix Metallopeptidase 1 (MMP1) Biomarker Activity (AID 2283064); details: primary human foreskin fibroblasts; actives raise or lower the signal
# In short: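 Primary human foreskin fibroblasts in the hDFCGF system were dosed with test chemical, and MMP1 was measured by ELISA 24 h later. Values come from bidirectional curve fitting against the DMSO baseline.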
# [7] = read-out: Vascular cell adhesion molecule 1 (VCAM1), VCAM1 (gene 7412); test: BSK_hDFCGF_VCAM1: BioMAP Diversity Plus: hDFCGF Assay for Vascular cell adhesion molecule 1 (VCAM1) Biomarker Activity (AID 2283065); details: primary human foreskin fibroblasts; actives raise or lower the signal;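 on AC50: VCAM-1 protein level quantified by ELISA after 24 h chemical exposure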
# In short: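 Measured after 24 h chemical treatment of primary human skin fibroblasts, VCAM-1 was detected by ELISA and concentration-response analysed in both directions versus DMSO vehicle.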
# [8] = read-out: Plasminogen activator inhibitor-1 (PAI1), SERPINE1 (gene 5054); test: BSK_hDFCGF_PAI1: BioMAP Diversity Plus: hDFCGF Assay for Plasminogen activator inhibitor-1 (PAI1) Biomarker Activity (AID 2283066); details: primary human foreskin fibroblasts; actives raise or lower the signal
# In short: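 Primary dermal fibroblasts (human foreskin), hDFCGF system; compound 24 h; PAI-1 by ELISA; bidirectional fit vs DMSO control.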
# [9] = read-out: Intercellular Adhesion Molecule 1 (ICAM1), ICAM1 (gene 3383); test: BSK_KF3CT_ICAM1: BioMAP Diversity Plus: KF3CT Assay for Intercellular Adhesion Molecule 1 (ICAM1) Biomarker Activity (AID 2283067); details: primary human keratinocytes with fibroblasts; actives raise or lower the signal
# In short: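 Bidirectional curve fitting against a DMSO baseline was applied to ICAM-1 ELISA signal from primary human skin co-cultures harvested 24 h after treatment, with SRB staining of parallel wells for overt cytotoxicity.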
# [10] = read-out: Interleukin-8 (IL8), CXCL8 (gene 3576); test: BSK_hDFCGF_IL8: BioMAP Diversity Plus: hDFCGF Assay for Interleukin-8 (IL8) Biomarker Activity (AID 2283058); details: primary human foreskin fibroblasts; actives raise or lower the signal
# In short: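 Fibroblast monolayers (human foreskin, hDFCGF) received test chemical for 24 h before ELISA detection of IL-8; either increases or decreases relative to DMSO count as activity.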
smiles,measurement,setting,value
CN=C=S,outcome,[1],inactive
same,outcome,[2],inactive
same,outcome,[3],inactive
same,outcome,[4],inactive
same,outcome,[5],inactive
same,outcome,[6],inactive
same,outcome,[7],inactive
same,outcome,[8],inactive
same,outcome,[9],inactive
CCN(CC)c1nc(C)cc(OP(=S)(OC)OC)n1,outcome,[10],inactive
same,AC50,[2],14.6 µM (active)
same,outcome,[3],inactive
same,outcome,[4],inactive
same,outcome,[5],inactive
same,AC50,[6],4.09 µM (active)
same,AC50,[7],27 µM (active)
same,AC50,[8],11.3 µM (active)
same,outcome,[9],inactive
Cc1nc(N(C)C)nc(OC(=O)N(C)C)c1C,outcome,[2],inactive
same,AC50,[3],29.8 µM (active)
same,outcome,[4],inactive
same,outcome,[5],inactive
same,outcome,[6],inactive
same,outcome,[7],inactive
same,outcome,[8],inactive
same,outcome,[9],inactive
CCOc1nc(F)cc2nc(S(=O)(=O)Nc3c(Cl)cccc3Cl)nn12,outcome,[1],inactive
same,outcome,[2],inactive
same,outcome,[3],inactive
same,outcome,[4],inactive
same,outcome,[5],inactive
same,outcome,[6],inactive
same,outcome,[7],inactive
same,outcome,[8],inactive
same,outcome,[9],inactive
CC(C)Nc1nc(Cl)nc(NC(C)C)n1,outcome,[1],inactive
same,outcome,[2],inactive
same,outcome,[3],inactive
same,outcome,[4],inactive
same,outcome,[5],inactive
same,outcome,[6],inactive
same,outcome,[7],inactive
same,outcome,[8],inactive
same,outcome,[9],inactive
CNC(=O)N(C)c1nnc(C(C)(C)C)s1,outcome,[1],inactive
same,outcome,[2],inactive
same,outcome,[3],inactive
same,outcome,[4],inactive
same,outcome,[5],inactive
same,outcome,[6],inactive
same,outcome,[7],inactive
same,outcome,[8],inactive
same,outcome,[9],inactive
O=C1C2CC=CCC2C(=O)N1SC(Cl)(Cl)Cl (stereo not given),AC50,[1],1.85 µM (active)
same,AC50,[2],6.29 µM (active)
same,AC50,[3],6.26 µM (active)
same,outcome,[4],inactive
same,AC50,[5],7.37 µM (active)
same,AC50,[6],10.7 µM (active)
same,AC50,[7],5.37 µM (active)
same,AC50,[8],7.58 µM (active)
same,AC50,[9],9.86 µM (active)
CCOC(=O)C(C)OC(=O)c1cc(Oc2ccc(C(F)(F)F)cc2Cl)ccc1[N+](=O)[O-] (stereo not given),outcome,[1],inactive
same,AC50,[2],8.12 µM (active)
same,outcome,[3],inactive
same,outcome,[4],inactive
same,outcome,[5],inactive
same,outcome,[6],inactive
same,outcome,[7],inactive
same,outcome,[8],inactive
same,outcome,[9],inactive
CC1(C)CCC(=Cc2ccc(Cl)cc2)C1(O)Cn1cncn1 (stereo not given),outcome,[2],inactive
same,outcome,[3],inactive
same,outcome,[4],inactive
same,outcome,[5],inactive
same,outcome,[6],inactive
same,outcome,[7],inactive
same,outcome,[8],inactive
same,outcome,[9],inactive
COP(=S)(OC)Oc1ccc([N+](=O)[O-])c(C)c1,AC50,[2],13.2 µM (active)
same,outcome,[3],inactive
same,outcome,[4],inactive
same,outcome,[5],inactive
same,outcome,[6],inactive
same,AC50,[7],9.37 µM (active)
same,outcome,[8],inactive
same,outcome,[9],inactive
COC(=O)c1c(C(F)F)nc(C(F)(F)F)c(C2=NCCS2)c1CC(C)C,outcome,[1],inactive
same,outcome,[2],inactive
same,outcome,[3],inactive
same,outcome,[4],inactive
same,outcome,[5],inactive
same,outcome,[6],inactive
same,outcome,[7],inactive
same,outcome,[8],inactive
same,outcome,[9],inactive
CC1(C)CON(Cc2ccccc2Cl)C1=O,outcome,[1],inactive
same,outcome,[2],inactive
same,outcome,[3],inactive
same,outcome,[5],inactive
same,AC50,[6],20 µM (active)
same,outcome,[7],inactive
same,outcome,[8],inactive
same,outcome,[9],inactive
COC(=O)N(C(=O)N1CO[C@@]2(C(=O)OC)Cc3cc(Cl)ccc3C2=N1)c1ccc(OC(F)(F)F)cc1,outcome,[2],inactive
same,AC50,[3],3.65 µM (active)
same,outcome,[4],inactive
same,outcome,[5],inactive
same,outcome,[6],inactive
same,outcome,[7],inactive
same,AC50,[8],5.54 µM (active)
same,outcome,[9],inactive
CS(=O)(=O)c1cc(C(F)(F)F)ccc1C(=O)c1cnoc1C1CC1,outcome,[1],inactive
same,outcome,[2],inactive
same,outcome,[3],inactive
same,outcome,[4],inactive
same,outcome,[5],inactive
same,outcome,[6],inactive
same,outcome,[7],inactive
same,outcome,[8],inactive
same,outcome,[9],inactive
CC(C)Oc1cccc(NC(=O)c2ccccc2C(F)(F)F)c1,AC50,[1],27.5 µM (active)
same,outcome,[2],inactive
same,AC50,[3],20 µM (active)
same,outcome,[4],inactive
same,outcome,[5],inactive
same,outcome,[6],inactive
same,outcome,[7],inactive
same,outcome,[8],inactive
same,outcome,[9],inactive
N#Cc1c[nH]cc1-c1cccc2c1OC(F)(F)O2,AC50,[2],8.88 µM (active)
same,AC50,[3],5.56 µM (active)
same,outcome,[4],inactive
same,outcome,[5],inactive
same,AC50,[6],5.28 µM (active)
same,AC50,[7],5.39 µM (active)
same,outcome,[8],inactive
same,outcome,[9],inactive
O=C(Nc1ccccc1-c1ccc(Cl)cc1)c1cccnc1Cl,outcome,[2],inactive
same,outcome,[3],inactive
same,outcome,[4],inactive
same,outcome,[5],inactive
same,outcome,[6],inactive
same,outcome,[7],inactive
same,outcome,[8],inactive
same,outcome,[9],inactive
CCOc1nc(C(Cl)(Cl)Cl)ns1,outcome,[1],inactive
same,outcome,[2],inactive
same,outcome,[3],inactive
same,outcome,[4],inactive
same,outcome,[5],inactive
same,outcome,[6],inactive
same,outcome,[7],inactive
same,outcome,[8],inactive
same,outcome,[9],inactive

# Source: PubChem BioAssay (EPA / NIEHS)
